BRCA1 expr act = increases BRCA1 expression. MCF7-BRCA1-FFLuc reporter, luminescence, 48 h; response scale: scaled: vehicle 0%, 10 µM genistein 100%. Potency, µM (highest dose often 46.1 µM), hits mostly activators. actives 1.1% (n = 380,000); also: nearly all actives have a fitted effect of over 80% in size
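Quantitative HTS in MCF7 cells stably reporting BRCA1 expression via firefly luciferase. Compound treatment lasts 48 h at 37 °C in phenol-red free MEM. Activation is expressed relative to genistein at 10 microM and DMSO.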
p53 reactivation = mutant p53 re-activation in reporter cells. actives 0.063% (n = 320,000). Potency, µM (titrated, usually from 92.2 µM), actives largely listed as activators. AID 504706. H1299 p53-A138V BP100-luciferase reporter, luminescence, 24 h; also: nearly all actives have a fitted effect of over 45% in size
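H1299 (p53-null), stable ts p53-A138V + BP100-Luc; 1000 cells/well, Opti-MEM/10% FBS; cpd 4 pt, 1:5; 24 h, 37 deg C, 5% CO2; detection reagent 10 min RT; luminescence.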
Nrf2 inh = blocks Nrf2 signaling. actives 2.1% (n = 360,000). Potency, µM (titrated, usually from 46 µM), usual class: inhibitors. A549 ARE-Fluc reporter, luciferase luminescence, 18-24 h; also: nearly all actives have a fitted effect of over 60% in size
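Reporter: ARE-Fluc in A549. Exposure: 18-24 h, 37 °C, 5% CO2, 5% FBS OPTI-MEM. Readouts: fluorescent cytotoxicity (CellTiter-Fluor), then luminescent Nrf2 signal after BugLite.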
A549 viability = A549 cytotoxicity, counter-screen for Nrf2 inhibitors; A549 ARE-Fluc cells, CellTiter-Fluor viability, 18-24 h; Potency, µM (series often up to 46 µM), usual class: inhibitors; actives 0.16% (n = 390,000)
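A549 ARE_Fluc cells in 5% FBS OPTI-MEM were exposed to compounds in concentration-response for 18-24 h at 37 deg C. Viability was read by CellTiter-Fluor fluorescence (Ex 405/Em 525) after 30 min, before the luciferase read.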
Nrf2 ARE act = Nrf2 pathway activation. Potency, µM (top dose mostly 46.1 µM), most hits filed as activators. AID 624171. actives 0.31% (n = 410,000). AREc32 ARE-luciferase reporter (MCF7-derived line), luminescence, 24 h; also: nearly all actives have a fitted effect of over 65% in size
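ARE activation measured as luciferase luminescence (Steady-Glo, 30 min RT) in AREc32_Fluc cells after 24 hr compound exposure at 37 deg C, 5% CO2; cells seeded overnight at 1000/well in OPTI-MEM, 5% FBS.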
IL2 activator = activators of IL-2. IL-2 activation reporter assay, cell-based qHTS; stimulated with anti-CD3/CD4/CD28 beads; in transgenic mouse T cells. activation, % (series mostly up to about 46 µM). actives 0.065% (n = 360,000). AID 652025; in the data active = activation above about 50%; inconclusive = mostly about 30% to 49%
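EGFP and DsRed fluorescence is measured by plate cytometry in unstimulated transgenic mouse T cells exposed to compound for 60 minutes, then stimulated 18 hours at 37 degrees C with anti-CD3/anti-CD4 beads plus anti-CD28.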
A number is an active result; – = inactive; ? = inconclusive; · = not tested or not shown; [ ] = another dose, or the depositor's remark. Rows were chosen to be rich in hits. Some 3.2% of all compounds tested hit in one or more screens of this group. Unless noted, calls follow the shape of the dose curve; as a rule, active = well fitted curve in the direction sought with a large enough effect; inconclusive = small, poorly fitted or top-dose-only effect, or another doubt; inactive = no such curve, though single readings can be large; an effect the other way counts as inactive or inconclusive.

SMILES | BRCA1 expr act | p53 reactivation | Nrf2 inh | A549 viability | Nrf2 ARE act | IL2 activator
Cc1cccc(-n2c(=O)c3c(c4cc(C)ccc4n3C)n(CC(=O)Nc3ccc(C)cc3C)c2=O)c1 | – | · | ? | – | – | ·
O=C(/C=C/c1ccccc1)NC(NC(=S)Nc1cccc(O)c1)C(Cl)(Cl)Cl (stereo unspecified) | – | – | – | – | – | –
CCOc1ccc(-c2c(C(=O)N/N=C/c3cccs3)nnn2-c2nonc2N)cc1 | – | – | 11.6µM | – | – | –
Cc1cc(C)n2nc(-c3cccc(Br)c3)cc2n1 | – | · | ? | – | ? | –
Fc1ccc(Nc2nc3ccccc3c3nncn23)c(Cl)c1 | · | · | – | – | ? | ·
O=C(NCCc1cccs1)c1cccs1 | 6.31µM | ? | ? | – | – | –
Cc1ccc(Oc2ccc(Oc3ccc(C)cc3)nn2)cc1 | – | – | – | – | – | –
Clc1ccccc1CONc1ncnc2nonc12 | 10µM | – | ? | – | – | –
CN1c2ccsc2/C(=N/Nc2ccccc2)CS1(=O)=O | – | ? | ? | – | 7.1µM | –
CC(=O)NC(c1ccco1)c1ccc2cccnc2c1O (stereo unspecified) | – | ? | 16.4µM | – | – | –
O=S(=O)(O)c1cc(O)c(N=Nc2ccc(O)cc2O)c2ccccc12 | – | · | ? | 21µM | – | –
CCN(CC)CCCNC(=O)Cc1csc2nc(-c3ccc(Cl)cc3)cn12 | · | · | · | ? | – | ·
Cc1nc2ccc(NC(=O)Cc3ccsc3)cc2s1 | 11.2µM | – | ? | – | – | –
CCc1sc(-c2cc3ccccc3oc2=O)nc1-c1ccc(C)cc1 | – | · | – | – | · | ·
CC(=O)N1N=C(c2ccc(Br)cc2)OC1(C)CC(=O)Nc1ccccc1 (stereo unspecified) | – | – | 23.1µM | ? | – | –
CC1CN(c2ncnc3c2cnn3-c2ccc(Cl)cc2)CC(C)O1 (stereo unspecified) | 3.2µM | ? | ? | – | – | –
COC(=O)c1ccccc1NC(=O)c1nn(C)c2c1COc1ccccc1-2 | · | · | – | – | – | ·
CN(Cc1ccccc1)c1nc(-c2ccc(F)cc2)cc(C(F)(F)F)n1 | – | · | – | – | – | ·
Cc1cccc(-c2nc(CSCC(=O)N3CCN(Cc4ccc5c(c4)OCO5)CC3)c(C)o2)c1 | – | – | 20.6µM | – | – | –
Cn1cc(-c2cc3n(n2)CCC(=O)N3CCCC(=O)Nc2ccccc2Cl)c2ccccc21 | · | · | · | ? | – | ·
COc1ccc(Br)cc1/C(C)=N/NC1=NCCN1 | – | – | 12µM | – | – | –
COc1cccc(CNC(=O)Cn2cc3c(n2)-c2c(oc(C(=O)N4CCCC4)c2C)CC3)c1OC | · | · | ? | – | – | ·
O=[N+]([O-])c1ccc(N2CCN(c3ccc(O)cc3)CC2)cn1 | – | – | 20.6µM | – | – | –
COc1ccc(C(c2nnnn2Cc2ccccc2)N2CCN(c3nc4ccccc4s3)CC2)cc1 (stereo unspecified) | – | – | · | – | – | –
CCOC(=O)N1CCN([N+]([O-])=NOc2cc(O/N=[N+](\[O-])N(C)C)c([N+](=O)[O-])cc2[N+](=O)[O-])CC1 | · | · | – | ? | · | ·
SMILES | BRCA1 expr act | p53 reactivation | Nrf2 inh | A549 viability | Nrf2 ARE act | IL2 activator
CCOc1ccc(-c2nnc(-c3cccs3)o2)cc1OCC | 8.9µM | – | – | – | – | –
CC(C)(C)NC(=O)c1ccc2c(c1)C1C3CCC(C3)C1C(c1ccccc1)N2 (stereo unspecified) | – | – | – | – | – | –
Cn1cc(C(=O)c2ccc(Cl)cc2Cl)cc1C(=O)N/N=C(\N)COc1ccc(Cl)cc1 | – | – | 13µM | – | – | –
Oc1ccc(NCc2ccc(OCc3ccccc3Cl)cc2)cc1 | · | · | ? | ? | 7.94µM | ·
O=C(C1CC1)N1CCN(c2ccnc3cc(Cl)ccc23)CC1 | – | – | ? | – | – | –
Cc1ccc(CCNc2ncnc3onc(-c4ccc(Cl)cc4)c23)cc1 | – | · | – | – | – | ·
Cc1ccc(S(=O)(=O)CCC(=O)Nc2nc(-c3ccccn3)cs2)cc1 | – | – | 20.6µM | – | 14.1µM | –
COc1cc(OC)cc(C(=O)N[C@H](C(=O)Nc2nc3c(s2)CCCC3)C(C)C)c1 | – | – | 23.1µM | – | – | –
Cn1c(=O)n(C)c2cc(S(=O)(=O)Nc3ccccc3)ccc21 | – | – | 23µM | – | – | –
N#Cc1c(C(F)(F)F)cc(-c2ccc(Cl)cc2)[nH]c1=O | – | – | 16µM | – | – | –
COCCn1nnnc1C(c1ccc(OC)c(OC)c1)N1CCN(c2nc3ccccc3s2)CC1 (stereo unspecified) | – | – | 9.2µM | – | – | –
Cc1ccc(-c2nc(-c3cc4cc(Cl)ccc4oc3=O)sc2C)cc1 | – | · | – | – | · | ·
COc1ccc(C(=O)Nc2ccc(-c3ccc(C)o3)cc2)cc1S(=O)(=O)N1CCOCC1 | – | – | 18µM | ? | – | –
COc1ccc(NC(=O)/C=C/c2cccc(Br)c2)cn1 | – | – | 16.4µM | – | – | –
N/C(=N\OC(=O)c1cccc(Br)c1)c1ccccn1 | – | – | ? | – | ? | –
COc1ccc(C(=O)O/N=C(\N)c2ccccc2)cc1OC | – | ? | ? | ? | – | –
Cc1cc(C)cc(C(=O)Nc2ccc(NC(=O)c3cccs3)cc2)c1 | – | – | 18.4µM | ? | – | –
Cc1cccc(C)c1NC(=O)C1CCCN(S(=O)(=O)c2c(C)noc2/C=C/N(C)C)C1 (stereo unspecified) | · | · | – | – | – | ·
CCOc1ccccc1OCC(=O)OCC(=O)c1c(N)n(CC(C)C)c(=O)n(C)c1=O | – | – | ? | – | – | –
CCOC(=O)c1c(C)[nH]c(C)c1S(=O)(=O)N1CCN(c2ccccc2OC)CC1 | · | · | – | – | – | ·
NS(=O)(=O)OCCCc1ccccc1 | – | · | – | – | – | –
COc1ccc(OC)c(CCNC(=O)c2cc3c(=O)n(C)c4ccccc4c3n2C)c1 | – | · | ? | – | – | ·
Cn1c(=O)c2cc(C(=O)NC3CCCCCC3)sc2c2ccccc21 | · | · | 18µM | ? | – | ·
Cc1nn(C)cc1CN(C)C(=O)c1nn2c(c1Cl)NC(c1cccs1)CC2C(F)(F)F (stereo unspecified) | – | – | 16.4µM | – | – | –
Cc1ccc(C)c(NC(=S)Nc2ncccc2C)c1 | 7.9µM | – | ? | – | – | –
CCOc1cccc(-c2c(C(=O)N/N=C/c3sccc3C)nnn2-c2nonc2N)c1 | – | – | 16.4µM | – | – | –
CC(=O)N1CCCc2cc(S(=O)(=O)N3CCC(C(=O)Nc4c(C)cccc4C)CC3)ccc21 | · | · | · | – | – | ·
OCCc1ccc(NCCc2cccs2)cc1 | 8.9µM | · | · | · | – | –

Source: PubChem BioAssay
